The supplement of paper PMC10849652
About 7,900 targets were measured; listed, in parts, are those with a hit and a random draw of the rest. About 0.6% of all pairs of compound and target were hits.

Legend:
Assay in all cases: log2 fold change, soluble protein after heating vs DMSO (PISA); higher = thermal stabilisation; K562 cells, 10 uM, 30 min; active = over 0.2 and 3.5 SD of the protein, either way, in both replicates (recomputed)
YAE1 = YAE1 (UniProt Q9NRH1)
In short: (§1)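 K562 cells at 2×10^6 cells/mL were given 10 μM compound for 30 min. Aliquots then went through 3 min of heating across 48°C-58°C, were pooled, and were extracted in PBS with 0.5% NP-40 at 4°C, and the supernatant after 21,000xg for 90 min was quantified by TMTpro 16plex LC-MS/MS with channel sums equalised. Thermal stability relative to control samples, from duplicates, is given as log2 fold change.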

YBX1 [1] = target: YBX1 (UniProt C9J5V9)
In short: as §1

YBX1 [2] = target: YBX1 (UniProt P67809)
Chain of YBX1 (UniProt P67809) (P67809 whole entry, looked up): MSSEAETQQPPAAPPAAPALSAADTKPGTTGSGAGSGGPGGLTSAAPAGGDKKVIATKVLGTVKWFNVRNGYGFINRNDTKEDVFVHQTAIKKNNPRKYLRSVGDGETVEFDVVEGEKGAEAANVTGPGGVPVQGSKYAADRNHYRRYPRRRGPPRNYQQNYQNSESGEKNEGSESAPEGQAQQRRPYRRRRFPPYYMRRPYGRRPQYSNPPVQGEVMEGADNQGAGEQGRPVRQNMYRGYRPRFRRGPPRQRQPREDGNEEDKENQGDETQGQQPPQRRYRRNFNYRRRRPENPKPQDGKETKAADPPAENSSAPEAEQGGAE
In short: as §1

YES1 = YES1 (UniProt P07947)
Chain of YES1 (P07947 whole entry, looked up): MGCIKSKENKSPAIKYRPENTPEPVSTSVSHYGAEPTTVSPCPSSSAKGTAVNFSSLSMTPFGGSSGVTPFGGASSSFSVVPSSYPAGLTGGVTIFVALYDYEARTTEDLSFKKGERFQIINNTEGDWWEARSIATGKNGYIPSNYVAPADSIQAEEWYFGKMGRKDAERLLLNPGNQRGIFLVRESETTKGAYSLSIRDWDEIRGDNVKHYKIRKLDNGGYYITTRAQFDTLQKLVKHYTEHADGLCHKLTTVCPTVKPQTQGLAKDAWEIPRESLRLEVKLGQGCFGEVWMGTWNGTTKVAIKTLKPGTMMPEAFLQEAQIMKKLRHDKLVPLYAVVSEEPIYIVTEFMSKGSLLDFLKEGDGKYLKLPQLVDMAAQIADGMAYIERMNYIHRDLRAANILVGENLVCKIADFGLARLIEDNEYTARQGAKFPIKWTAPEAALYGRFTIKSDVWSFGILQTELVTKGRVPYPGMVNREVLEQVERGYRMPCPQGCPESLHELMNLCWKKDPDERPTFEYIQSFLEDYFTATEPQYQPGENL
In short: as §1

YIPF4 = YIPF4 (UniProt Q9BSR8)
Chain of YIPF4 (Q9BSR8 whole entry, looked up): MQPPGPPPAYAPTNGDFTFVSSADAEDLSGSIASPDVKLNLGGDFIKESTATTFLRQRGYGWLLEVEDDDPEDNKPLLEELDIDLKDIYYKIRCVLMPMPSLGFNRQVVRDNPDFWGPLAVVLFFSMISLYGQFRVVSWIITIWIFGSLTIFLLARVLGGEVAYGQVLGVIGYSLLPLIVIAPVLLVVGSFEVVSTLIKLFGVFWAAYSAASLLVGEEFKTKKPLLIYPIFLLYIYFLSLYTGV
In short: as §1

YIPF5 isoform 3 = YIPF5 isoform 3 (UniProt Q969M3)
In short: as §1

YIPF6 = YIPF6 (UniProt Q96EC8)
Chain of YIPF6 (Q96EC8 whole entry, looked up): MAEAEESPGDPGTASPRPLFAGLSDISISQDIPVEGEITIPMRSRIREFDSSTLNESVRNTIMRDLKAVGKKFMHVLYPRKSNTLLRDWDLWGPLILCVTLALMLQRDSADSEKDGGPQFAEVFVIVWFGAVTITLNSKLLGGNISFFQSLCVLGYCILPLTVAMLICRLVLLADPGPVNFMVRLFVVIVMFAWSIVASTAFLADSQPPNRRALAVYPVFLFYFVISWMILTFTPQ
In short: as §1

YLPM1 = YLPM1 (UniProt P49750)
In short: as §1

YOD1 = YOD1 (UniProt Q5VVQ6)
Chain of YOD1 (Q5VVQ6 whole entry, looked up): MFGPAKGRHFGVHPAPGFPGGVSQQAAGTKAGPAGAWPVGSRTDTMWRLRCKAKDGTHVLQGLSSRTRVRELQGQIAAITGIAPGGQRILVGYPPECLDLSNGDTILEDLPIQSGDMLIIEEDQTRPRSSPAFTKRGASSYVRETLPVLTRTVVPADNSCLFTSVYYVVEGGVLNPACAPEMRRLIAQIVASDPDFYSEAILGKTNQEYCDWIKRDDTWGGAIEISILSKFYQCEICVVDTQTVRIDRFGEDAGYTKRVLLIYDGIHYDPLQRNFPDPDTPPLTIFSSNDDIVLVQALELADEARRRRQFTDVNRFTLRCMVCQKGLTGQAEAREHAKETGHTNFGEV
In short: as §1

YPEL5 = YPEL5 (UniProt P62699)
In short: as §1

YWHAB = YWHAB (UniProt P31946)
Chain of YWHAB (P31946 whole entry, looked up): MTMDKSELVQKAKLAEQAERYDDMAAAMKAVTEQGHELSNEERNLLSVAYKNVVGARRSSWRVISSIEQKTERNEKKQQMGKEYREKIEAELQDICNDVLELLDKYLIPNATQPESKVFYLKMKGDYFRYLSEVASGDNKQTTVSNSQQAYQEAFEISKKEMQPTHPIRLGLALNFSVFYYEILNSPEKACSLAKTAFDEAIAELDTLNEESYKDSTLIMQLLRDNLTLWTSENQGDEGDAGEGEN
In short: as §1

YWHAQ = YWHAQ (UniProt P27348)
Chain of YWHAQ (P27348 whole entry, looked up): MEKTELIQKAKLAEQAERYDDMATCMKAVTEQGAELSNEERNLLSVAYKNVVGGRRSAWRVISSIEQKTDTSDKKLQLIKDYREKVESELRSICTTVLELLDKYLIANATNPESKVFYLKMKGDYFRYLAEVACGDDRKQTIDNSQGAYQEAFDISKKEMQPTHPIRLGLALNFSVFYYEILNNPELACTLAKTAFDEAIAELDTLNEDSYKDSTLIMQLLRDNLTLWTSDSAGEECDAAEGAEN
In short: as §1

YWHAZ [3] = target: YWHAZ (UniProt E7ESK7)
In short: as §1

YWHAZ [4] = target: YWHAZ (UniProt P63104)
In short: as §1

YY1 = YY1 (UniProt P25490)
In short: as §1

ZADH2 = ZADH2 (UniProt Q8N4Q0)
In short: as §1

ZBTB21 = ZBTB21 (UniProt Q9ULJ3)
Chain of ZBTB21 (Q9ULJ3 whole entry, looked up): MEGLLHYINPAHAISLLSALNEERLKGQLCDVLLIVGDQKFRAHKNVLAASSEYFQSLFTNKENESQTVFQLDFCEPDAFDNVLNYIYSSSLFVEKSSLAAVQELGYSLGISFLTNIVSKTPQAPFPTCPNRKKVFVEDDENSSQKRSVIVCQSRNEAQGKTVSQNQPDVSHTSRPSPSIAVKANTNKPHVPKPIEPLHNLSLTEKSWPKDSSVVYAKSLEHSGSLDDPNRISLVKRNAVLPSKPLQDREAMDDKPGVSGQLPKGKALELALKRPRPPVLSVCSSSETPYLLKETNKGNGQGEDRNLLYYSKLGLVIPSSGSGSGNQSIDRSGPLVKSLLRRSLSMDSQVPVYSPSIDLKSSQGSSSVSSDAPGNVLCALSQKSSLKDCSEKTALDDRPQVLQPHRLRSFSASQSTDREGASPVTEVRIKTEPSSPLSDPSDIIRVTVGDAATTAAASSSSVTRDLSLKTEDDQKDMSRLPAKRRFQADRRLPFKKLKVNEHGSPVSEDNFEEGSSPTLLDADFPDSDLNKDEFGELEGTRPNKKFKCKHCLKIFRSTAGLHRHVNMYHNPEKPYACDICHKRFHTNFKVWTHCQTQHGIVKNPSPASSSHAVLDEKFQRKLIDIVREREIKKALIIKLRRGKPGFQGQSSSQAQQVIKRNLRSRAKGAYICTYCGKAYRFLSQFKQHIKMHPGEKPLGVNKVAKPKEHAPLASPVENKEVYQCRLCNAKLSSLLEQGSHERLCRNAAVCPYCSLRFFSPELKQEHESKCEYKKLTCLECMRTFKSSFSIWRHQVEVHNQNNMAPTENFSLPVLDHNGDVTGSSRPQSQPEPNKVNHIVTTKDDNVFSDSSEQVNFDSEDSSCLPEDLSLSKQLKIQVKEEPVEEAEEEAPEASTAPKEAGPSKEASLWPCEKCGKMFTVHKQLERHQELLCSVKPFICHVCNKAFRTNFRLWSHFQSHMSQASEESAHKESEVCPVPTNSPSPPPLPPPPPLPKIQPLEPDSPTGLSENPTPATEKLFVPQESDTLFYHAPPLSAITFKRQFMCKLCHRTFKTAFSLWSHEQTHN
In short: as §1

ZBTB43 = ZBTB43 (UniProt O43298)
Chain of ZBTB43 (O43298 whole entry, looked up): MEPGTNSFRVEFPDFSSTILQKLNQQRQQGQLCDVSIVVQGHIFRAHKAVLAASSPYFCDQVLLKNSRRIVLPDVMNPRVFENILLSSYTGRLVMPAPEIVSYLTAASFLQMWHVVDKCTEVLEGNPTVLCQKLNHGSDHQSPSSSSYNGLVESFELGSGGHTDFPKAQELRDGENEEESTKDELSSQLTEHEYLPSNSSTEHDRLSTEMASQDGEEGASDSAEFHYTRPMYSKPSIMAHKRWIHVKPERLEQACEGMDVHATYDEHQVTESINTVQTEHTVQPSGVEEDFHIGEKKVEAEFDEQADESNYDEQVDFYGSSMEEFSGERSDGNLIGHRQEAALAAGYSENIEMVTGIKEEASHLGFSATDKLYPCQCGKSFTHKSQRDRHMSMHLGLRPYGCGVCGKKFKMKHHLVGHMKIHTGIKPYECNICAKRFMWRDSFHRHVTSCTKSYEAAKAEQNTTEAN
In short: as §1

ZC3H18 = ZC3H18 (UniProt Q86VM9)
Chain of ZC3H18 (Q86VM9 whole entry, looked up): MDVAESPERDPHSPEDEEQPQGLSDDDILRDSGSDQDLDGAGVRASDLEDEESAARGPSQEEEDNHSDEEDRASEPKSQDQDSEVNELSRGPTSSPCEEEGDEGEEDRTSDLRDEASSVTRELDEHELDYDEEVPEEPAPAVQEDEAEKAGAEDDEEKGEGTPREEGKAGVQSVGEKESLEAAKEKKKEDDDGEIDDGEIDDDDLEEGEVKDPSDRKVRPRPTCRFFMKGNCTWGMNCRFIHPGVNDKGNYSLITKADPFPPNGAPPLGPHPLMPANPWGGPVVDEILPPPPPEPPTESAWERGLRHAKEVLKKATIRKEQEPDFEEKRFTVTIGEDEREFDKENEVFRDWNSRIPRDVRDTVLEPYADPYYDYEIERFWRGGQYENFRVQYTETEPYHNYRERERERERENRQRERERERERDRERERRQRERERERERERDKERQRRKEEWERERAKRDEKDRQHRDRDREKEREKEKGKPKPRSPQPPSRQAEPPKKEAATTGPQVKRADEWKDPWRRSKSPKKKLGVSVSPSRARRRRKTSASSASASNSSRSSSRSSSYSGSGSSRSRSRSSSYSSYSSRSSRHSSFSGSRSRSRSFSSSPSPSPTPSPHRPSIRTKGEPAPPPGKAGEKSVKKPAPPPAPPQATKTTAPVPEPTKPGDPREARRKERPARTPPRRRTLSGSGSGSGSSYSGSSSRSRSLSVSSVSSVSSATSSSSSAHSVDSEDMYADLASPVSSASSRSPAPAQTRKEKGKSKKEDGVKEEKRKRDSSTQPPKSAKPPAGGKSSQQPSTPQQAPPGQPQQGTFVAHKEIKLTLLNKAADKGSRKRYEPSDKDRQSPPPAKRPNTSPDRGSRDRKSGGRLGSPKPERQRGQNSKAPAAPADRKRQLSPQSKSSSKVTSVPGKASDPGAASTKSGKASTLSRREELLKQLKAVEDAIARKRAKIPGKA
In short: as §1

ZBTB17 isoform 2 = ZBTB17 isoform 2 (UniProt Q13105)
In short: as §1

Measured: log2 fold change

Chain of YAE1 (Q9NRH1 whole entry, looked up): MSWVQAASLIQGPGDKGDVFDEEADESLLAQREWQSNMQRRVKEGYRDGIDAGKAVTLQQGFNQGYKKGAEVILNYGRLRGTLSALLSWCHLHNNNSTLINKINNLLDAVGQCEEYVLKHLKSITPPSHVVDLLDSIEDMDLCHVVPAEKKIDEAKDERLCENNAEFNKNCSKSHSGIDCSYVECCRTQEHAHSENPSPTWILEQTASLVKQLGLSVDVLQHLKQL

O=C1NC(=NCc2cccs2)S/C1=C\c1ccc2ncccc2c1
inactive: YAE1 -0.018 | YBX1 [1] -0.002 | YBX1 [2] -0.115 | YES1 0.094 | YIPF4 -0.006 | YIPF5 isoform 3 -0.008 | YIPF6 0.042 | YLPM1 0.057 | YOD1 0.066 | YPEL5 -0.021 | YWHAB 0.023 | YWHAQ -0.201 | YWHAZ [3] -0.13 | YWHAZ [4] -0.154 | YY1 -0.014 | ZADH2 0.042 | ZBTB21 -0.024 | ZBTB43 -0.081 | ZC3H18 0.003

C[C@@H](Oc1cc(-c2cnn(C3CCNCC3)c2)cnc1N)c1c(Cl)ccc(F)c1Cl [crizotinib]
active: YES1 -0.576
inactive: YAE1 -0.018 | YBX1 [1] 0.028 | YBX1 [2] 0 | YIPF4 0.054 | YIPF5 isoform 3 0.081 | YIPF6 -0.081 | YLPM1 -0.08 | YOD1 -0.052 | YPEL5 0.019 | YWHAB 0.017 | YWHAQ 0.026 | YWHAZ [3] 0.081 | YWHAZ [4] 0.008 | YY1 -0.021 | ZADH2 0.127 | ZBTB21 -0.1 | ZBTB43 -0.077 | ZC3H18 -0.042

COc1ccc(Cn2ccc3ccc(C(=O)NO)cc32)cc1
inactive: YAE1 0.013 | YBX1 [1] -0.033 | YBX1 [2] -0.019 | YES1 0.072 | YIPF4 -0.098 | YIPF5 isoform 3 -0.065 | YIPF6 -0.019 | YLPM1 0.018 | YOD1 0.037 | YPEL5 -0.269 | YWHAB -0.028 | YWHAQ 0.3 | YWHAZ [3] 0.006 | YWHAZ [4] -0.002 | YY1 0.069 | ZADH2 0.008 | ZBTB21 0.026 | ZBTB43 0.094 | ZC3H18 -0.009

CC(C)(O)CC(=O)NCCn1ccc2ncnc(Nc3ccc(Oc4cccc(C(F)(F)F)c4)c(Cl)c3)c21
inactive: YAE1 0.072 | YBX1 [2] 0.162 | YES1 -0.054 | YIPF4 -0.012 | YIPF5 isoform 3 -0.094 | YIPF6 0.019 | YLPM1 -0.002 | YOD1 -0.113 | YPEL5 0.041 | YWHAB -0.013 | YWHAQ -0.084 | YWHAZ [3] 0.021 | YWHAZ [4] 0.027 | YY1 -0.026 | ZBTB21 0.101 | ZBTB43 0.175 | ZC3H18 0.034
active: ZADH2 -0.323

O=C1c2ccccc2-c2n[nH]c3cccc1c23
inactive: YAE1 -0.048 | YBX1 [1] -0.143 | YBX1 [2] -0.051 | YES1 -0.153 | YIPF4 0.033 | YIPF5 isoform 3 -0.153 | YIPF6 -0.018 | YLPM1 0.02 | YOD1 0.012 | YPEL5 -0.158 | YWHAB 0.001 | YWHAQ 0.089 | YWHAZ [3] 0.008 | YWHAZ [4] 0.045 | YY1 -0.07 | ZADH2 0.03 | ZBTB21 0.006 | ZBTB43 -0.161 | ZC3H18 -0.211

COc1cccc2cc(-c3nc([C@H]4CC[C@H](C(=O)O)CC4)n4ncnc(N)c34)[nH]c12
inactive: YAE1 0.016 | YBX1 [2] -0.091 | YES1 -0.256 | YIPF4 0.06 | YIPF5 isoform 3 0.017 | YIPF6 0.02 | YLPM1 0.053 | YOD1 0.011 | YPEL5 -0.142 | YWHAB 0.014 | YWHAQ -0.098 | YWHAZ [3] 0.187 | YWHAZ [4] -0.052 | YY1 0.009 | ZADH2 -0.059 | ZBTB17 isoform 2 -0.006 | ZBTB21 0.129 | ZC3H18 0.014

CCN(CCCOc1ccc2c(Nc3cc(CC(=O)Nc4cccc(F)c4)[nH]n3)ncnc2c1)CCOP(=O)(O)O [barasertib]
inactive: YAE1 0.097 | YBX1 [2] -0.127 | YES1 -0.006 | YIPF4 0.026 | YIPF5 isoform 3 -0.08 | YIPF6 -0.041 | YLPM1 0.03 | YOD1 0.051 | YPEL5 0.121 | YWHAB 0.003 | YWHAQ 0.006 | YWHAZ [3] 0.114 | YWHAZ [4] -0.002 | YY1 -0.01 | ZADH2 0.049 | ZBTB17 isoform 2 -0.048 | ZBTB21 -0.043 | ZBTB43 -0.105 | ZC3H18 -0.05

Cc1cccc(-c2[nH]c(C(C)(C)C)nc2-c2ccc3nccnc3c2)n1
inactive: YAE1 0.019 | YBX1 [1] -0.03 | YBX1 [2] -0.11 | YES1 0.008 | YIPF4 -0.067 | YIPF5 isoform 3 -0.073 | YIPF6 0.047 | YLPM1 0.043 | YOD1 0.026 | YPEL5 0.097 | YWHAB 0.021 | YWHAQ 0.05 | YWHAZ [3] -0.064 | YWHAZ [4] 0.009 | YY1 0.039 | ZADH2 -0.004 | ZBTB21 -0.03 | ZBTB43 -0.04 | ZC3H18 -0.029

NC1(c2ccc(-c3nc4ccn5c(=O)[nH]nc5c4cc3-c3ccccc3)cc2)CCC1
inactive: YAE1 0.086 | YBX1 [2] 0.306 | YES1 -0.012 | YIPF4 -0.01 | YIPF5 isoform 3 0.017 | YIPF6 -0.024 | YLPM1 -0.046 | YOD1 -0.138 | YPEL5 -0.026 | YWHAB -0.056 | YWHAQ 0.007 | YWHAZ [3] -0.206 | YWHAZ [4] 0.066 | YY1 0.011 | ZADH2 0.106 | ZBTB17 isoform 2 -0.143 | ZBTB21 0.047 | ZC3H18 0.032

C=CC(=O)N1CCC[C@@H](n2nc(-c3ccc(Oc4ccccc4)cc3)c3c(N)ncnc32)C1 [ibrutinib]
inactive: YAE1 -0.008 | YBX1 [2] 0.103 | YES1 0.188 | YIPF4 0.009 | YIPF5 isoform 3 -0.005 | YIPF6 -0.001 | YLPM1 -0.117 | YOD1 -0.016 | YPEL5 0.054 | YWHAB -0.013 | YWHAQ 0.002 | YWHAZ [3] -0.167 | YWHAZ [4] 0.019 | YY1 -0.032 | ZADH2 0.125 | ZBTB17 isoform 2 -0.05 | ZBTB21 -0.174 | ZBTB43 0.064 | ZC3H18 0.002

C/C(=N\NC(=O)c1cccc(S(=O)(=O)N2CCOCC2)c1)c1cc(Cl)ccc1O
inactive: YAE1 -0.051 | YBX1 [1] 0.233 | YBX1 [2] -0.242 | YES1 0.072 | YIPF4 -0.06 | YIPF5 isoform 3 0.016 | YIPF6 -0.067 | YLPM1 0.03 | YOD1 0.053 | YPEL5 0.032 | YWHAB 0.005 | YWHAQ 0.204 | YWHAZ [3] -0.037 | YWHAZ [4] 0.061 | YY1 0.072 | ZBTB21 0.068 | ZBTB43 0.02 | ZC3H18 0.01
active: ZADH2 0.372

CN1CC[C@H](c2c(O)cc(O)c3c(=O)cc(-c4ccccc4Cl)oc23)[C@H](O)C1 [alvocidib]
active: YAE1 0.249
inactive: YBX1 [2] 0.295 | YES1 -0.029 | YIPF4 0.027 | YIPF5 isoform 3 0.003 | YIPF6 0.022 | YLPM1 0 | YOD1 -0.088 | YPEL5 -0.234 | YWHAB -0.06 | YWHAQ -0.192 | YWHAZ [3] -0.003 | YWHAZ [4] -0.056 | YY1 -0.099 | ZADH2 -0.05 | ZBTB21 -0.067 | ZBTB43 0.008 | ZC3H18 -0.217

Cc1ccc(-n2nc(C(C)(C)C)cc2NC(=O)Nc2ccc(OCCN3CCOCC3)c3ccccc23)cc1 [doramapimod]
inactive: YAE1 -0.033 | YBX1 [1] 0.082 | YBX1 [2] 0.047 | YES1 0.006 | YIPF4 0.005 | YIPF5 isoform 3 0.041 | YIPF6 -0.036 | YLPM1 0 | YOD1 0 | YPEL5 0.039 | YWHAB 0.022 | YWHAQ -0.12 | YWHAZ [3] 0 | YWHAZ [4] 0.013 | YY1 -0.037 | ZADH2 -0.013 | ZBTB21 0.069 | ZBTB43 -0.029 | ZC3H18 0.052

Cc1ccc(C(=O)N(CCCN)[C@@H](c2nc3cc(Cl)ccc3c(=O)n2Cc2ccccc2)C(C)C)cc1 [ispinesib]
inactive: YAE1 0.063 | YBX1 [2] -0.093 | YES1 -0.097 | YIPF4 -0.024 | YIPF5 isoform 3 0.08 | YIPF6 0.02 | YLPM1 0.034 | YOD1 -0.042 | YPEL5 -0.039 | YWHAB 0.053 | YWHAQ 0.241 | YWHAZ [3] -0.11 | YWHAZ [4] 0.149 | YY1 -0.147 | ZADH2 -0.107 | ZBTB21 -0.09 | ZBTB43 0.164 | ZC3H18 0.039

Cn1cc(-c2ccc3c(c2)CCN3C(=O)Cc2cccc(C(F)(F)F)c2)c2c(N)ncnc21
inactive: YAE1 -0.095 | YBX1 [2] -0.199 | YES1 -0.284 | YIPF4 0.03 | YIPF5 isoform 3 -0.014 | YIPF6 -0.035 | YLPM1 0.077 | YOD1 0.023 | YPEL5 -0.077 | YWHAB 0.005 | YWHAQ 0.124 | YWHAZ [3] 0.102 | YWHAZ [4] 0.052 | YY1 0.004 | ZADH2 0.04 | ZBTB21 0.122 | ZBTB43 0.023 | ZC3H18 -0.03
